The text below walks through data of PubChem BioAssay (NCATS).

Inconclusive results are not listed. Entries that show only a call come without a potency. Calls of active or inactive are those of the source. Unless noted, calls come from the whole dose curve; as a rule, active = well fitted curve in the direction sought with a large enough effect; inconclusive = small, poorly fitted or top-dose-only effect, or another doubt; inactive = no such curve, though single readings can be large; an effect the other way counts as inactive or inconclusive.

Chain of DNA dC->dU-editing enzyme APOBEC-3G (Homo sapiens) (Q9HC16 whole entry, looked up): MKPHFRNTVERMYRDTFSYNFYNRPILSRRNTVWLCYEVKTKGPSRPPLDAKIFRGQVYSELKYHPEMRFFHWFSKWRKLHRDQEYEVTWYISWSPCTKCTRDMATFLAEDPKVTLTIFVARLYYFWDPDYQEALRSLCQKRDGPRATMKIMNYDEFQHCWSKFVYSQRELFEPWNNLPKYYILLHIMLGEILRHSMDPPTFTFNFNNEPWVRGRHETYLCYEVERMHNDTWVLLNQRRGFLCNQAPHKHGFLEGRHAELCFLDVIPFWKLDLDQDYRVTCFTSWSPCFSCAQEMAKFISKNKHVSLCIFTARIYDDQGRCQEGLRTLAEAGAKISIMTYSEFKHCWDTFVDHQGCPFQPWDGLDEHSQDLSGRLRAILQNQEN
Chain of Alpha-galactosidase (Coffea arabica) (Q42656 whole entry, looked up): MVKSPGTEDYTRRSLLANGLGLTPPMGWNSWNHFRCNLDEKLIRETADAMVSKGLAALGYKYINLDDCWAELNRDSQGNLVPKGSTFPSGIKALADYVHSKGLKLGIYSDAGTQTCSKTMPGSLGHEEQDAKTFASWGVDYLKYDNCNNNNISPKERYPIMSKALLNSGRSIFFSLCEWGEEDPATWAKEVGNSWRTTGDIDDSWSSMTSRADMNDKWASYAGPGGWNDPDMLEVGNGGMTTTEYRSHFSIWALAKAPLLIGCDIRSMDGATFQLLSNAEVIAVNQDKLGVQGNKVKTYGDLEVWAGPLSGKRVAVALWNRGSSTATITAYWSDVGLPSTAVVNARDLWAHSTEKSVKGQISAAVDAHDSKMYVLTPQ
Chain of Cytochrome P450 2C19 (Homo sapiens) (P33261 whole entry, looked up): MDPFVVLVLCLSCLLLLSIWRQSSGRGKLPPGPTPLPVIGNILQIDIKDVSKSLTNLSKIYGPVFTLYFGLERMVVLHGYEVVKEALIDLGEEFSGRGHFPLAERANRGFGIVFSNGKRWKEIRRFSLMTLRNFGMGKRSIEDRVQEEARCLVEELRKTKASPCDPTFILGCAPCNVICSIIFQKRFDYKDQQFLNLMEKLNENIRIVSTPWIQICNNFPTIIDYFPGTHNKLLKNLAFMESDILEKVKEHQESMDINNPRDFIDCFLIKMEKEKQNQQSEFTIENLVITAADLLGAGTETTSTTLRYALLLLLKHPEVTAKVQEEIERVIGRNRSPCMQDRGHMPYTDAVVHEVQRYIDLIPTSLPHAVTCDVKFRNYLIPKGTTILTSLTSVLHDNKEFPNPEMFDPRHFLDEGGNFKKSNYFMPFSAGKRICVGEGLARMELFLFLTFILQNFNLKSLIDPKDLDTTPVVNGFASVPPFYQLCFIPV
Chain of Pyruvate kinase PKM (Homo sapiens) (P14618 whole entry, looked up): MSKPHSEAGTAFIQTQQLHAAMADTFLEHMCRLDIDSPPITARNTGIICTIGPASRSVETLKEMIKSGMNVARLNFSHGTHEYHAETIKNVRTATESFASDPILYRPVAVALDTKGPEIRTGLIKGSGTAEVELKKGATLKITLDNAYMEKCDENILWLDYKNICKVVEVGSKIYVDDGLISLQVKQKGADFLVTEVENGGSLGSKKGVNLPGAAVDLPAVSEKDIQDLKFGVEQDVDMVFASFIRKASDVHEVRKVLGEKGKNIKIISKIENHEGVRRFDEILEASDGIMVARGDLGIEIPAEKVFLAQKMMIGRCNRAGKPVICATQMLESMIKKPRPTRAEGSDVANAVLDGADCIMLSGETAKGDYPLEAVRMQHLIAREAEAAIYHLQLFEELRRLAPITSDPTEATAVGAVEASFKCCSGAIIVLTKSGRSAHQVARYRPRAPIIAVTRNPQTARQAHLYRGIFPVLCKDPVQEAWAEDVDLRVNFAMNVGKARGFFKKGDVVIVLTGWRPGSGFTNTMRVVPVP

In the first assay the target is Cytochrome P450 2C19 (Homo sapiens) (UniProt P33261). Put plainly: qHTS Assay for Inhibitors and Substrates of Cytochrome P450 2C19 (AID 899). Note: nearly all actives have a fitted effect of over 60% in size. Note: potency is the fitted concentration of half-maximal effect. Conditions: recombinant CYP2C19, luciferin-H EGE luminescence; series mostly up to 57.1 µM. In short, it runs like this:
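Luminescence readout of luciferin formed from 10uM Luciferin-H EGE (KM level) by 5 nM CYP2C19 in 50mM KPO4. 60 min NADPH-driven reaction at 37C after 10 min compound preincubation; data scaled to 57uM ketoconazole inhibition.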
With `C[C@@H](CO)NC(=O)[C@H]1C=C2c3cccc4[nH]cc(c34)C[C@H]2N(C)C1`, the Potency entry is “inactive”.

On to `CC1=CC(=O)C2=C(C)C[C@H](O)[C@@H]3[C@@H](OC(=O)[C@H]3C)[C@H]12`, for which the Potency entry is “inactive”.

Regarding `COC1=C[C@H]2[C@@H]3Cc4ccc(OC)c(O)c4[C@@]2(CCN3C)CC1=O`, the Potency result is “inactive”.

For the compound `COc1cc2c(cc1O)CCN[C@H]2C`, the Potency result was “inactive”.

With `CCN1C[C@@]2(COC(=O)c3ccccc3N3C(=O)C[C@H](C)C3=O)CC[C@H](OC)[C@@]34[C@@H]5CC6[C@@H](OC)C[C@@](O)([C@H]5[C@H]6OC)C(O)([C@@H]13)[C@@H](OC)[C@H]24`, the Potency entry was “inactive”.

As to `c1cc2c(cc1[C@H]1OC[C@H]3[C@@H]1CO[C@H]3c1ccc3c(c1)OCO3)OCO2`, the Potency is 3160 nM (active).

With `OC[C@H]1CCCN2CCCC[C@@H]12`, the Potency entry was “inactive”.

Regarding `CC(C)[C@]1(NC(=O)[C@H]2C=C3c4cccc5[nH]cc(c45)C[C@H]3N(C)C2)O[C@@]2(O)[C@H]3CCCN3C(=O)[C@H](Cc3ccccc3)N2C1=O`, the Potency was 2000 nM (active).

Take `C[C@H]1C(=O)O[C@H]2CCN3CC=C(COC(=O)[C@](C)(O)[C@@]1(C)O)[C@H]23`: the Potency entry was “inactive”.

In the case of `CC[C@H]1CN2CC[C@@H]1C[C@@H]2[C@H](O)c1ccnc2ccccc12`, the Potency entry is “inactive”.

Take `CCCCCC[C@H]1C(=O)O[C@@H](C)[C@H](NC(=O)c2cccc(NC=O)c2O)C(=O)O[C@@H](C)[C@@H]1OC(=O)CC(C)C`: the Potency result was “inactive”.

Consider `C[C@@]12CCC[C@](C)(C(=O)O)[C@@H]1CCc1ccc(O)cc12`, for which the Potency result is “inactive”.

With `CO[C@@H](C)[C@](O)(C(=O)OC1=CCN2CC[C@H](O)[C@H]12)C(C)C`, the Potency result is “inactive”.

Take `C[C@@H]1CCC/C=C\[C@H]2C[C@H](O)C[C@@H]2[C@H](O)/C=C\C(=O)O1`: the Potency entry was “inactive”.

Take `C[C@H]1CC[C@]2(NC1)O[C@@H]1C[C@@H]3[C@@H]4CC=C5C[C@H](O)CC[C@@]5(C)[C@H]4CC[C@@]3(C)[C@H]1[C@@H]2C`: the Potency result is “inactive”.

`COc1cc2c(cc1OC)-c1c(OC)c(OC)c(CO)c3c1[C@H](C2)N(C)CC3`: the Potency result is “inactive”.

With `CC[C@@H]1CN2CC[C@@H]1C[C@H]2[C@@H](O)c1ccnc2ccc(OC)cc12`, the Potency entry was “inactive”.

The target of a further assay is Pyruvate kinase (Leishmania mexicana) (UniProt Q27686). Put plainly: qHTS Validation Assay for Inhibitors of Leishmania Mexicana Pyruvate Kinase (AID 945). The settings on record: purified L. mexicana pyruvate kinase, enzyme activity, E451W mutant enzyme; series mostly up to 57.5 µM. In short, it runs like this: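 Eight-point qHTS titrations in triplicate, data normalized to DMSO neutral control. Reaction: 0.2 nM LmPYK E451W mutant, 0.5 mM PEP, 0.1 mM ADP, 7 mM MgCl2, pH 7.2, one hour at room temperature; luminescent ATP detection.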
Chain of Pyruvate kinase (Leishmania mexicana) (Q27686 2-499 E452W): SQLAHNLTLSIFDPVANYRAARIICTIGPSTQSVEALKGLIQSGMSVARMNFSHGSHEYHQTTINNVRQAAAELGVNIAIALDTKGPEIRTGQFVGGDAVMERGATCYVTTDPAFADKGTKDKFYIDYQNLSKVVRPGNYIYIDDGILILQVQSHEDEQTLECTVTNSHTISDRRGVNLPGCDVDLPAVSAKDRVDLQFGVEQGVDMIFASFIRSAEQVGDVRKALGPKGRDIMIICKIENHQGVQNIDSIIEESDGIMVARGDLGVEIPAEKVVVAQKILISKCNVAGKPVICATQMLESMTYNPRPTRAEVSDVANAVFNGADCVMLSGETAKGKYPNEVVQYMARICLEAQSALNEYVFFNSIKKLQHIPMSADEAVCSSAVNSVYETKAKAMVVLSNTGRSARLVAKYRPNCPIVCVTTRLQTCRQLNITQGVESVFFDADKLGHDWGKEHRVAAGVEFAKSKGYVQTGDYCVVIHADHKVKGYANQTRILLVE
With `NC(=O)c1ccc(OC[C@H](O)CN2CC=C(c3ccc(F)cc3)CC2)cc1`, the Potency result is “inactive”.

Take `C[C@@H]1O[C@@H](O[C@H]2C[C@@H](O)[C@]3(CO)[C@@H]4[C@@H](O)C[C@]5(C)[C@H]([C@@H]6COC(=O)C6)CC[C@@]5(O)[C@H]4CC[C@@]3(O)C2)[C@H](O)[C@H](O)[C@@H]1O`: the Potency entry was “inactive”.

In the case of `COC[C@H]1OC(=O)c2coc3c2[C@@]1(C)C1=C(C3=O)[C@H]2CCC(=O)[C@@]2(C)C[C@H]1OC(C)=O`, the Potency entry was “inactive”.

In the next assay the target is Pyruvate kinase PKM (Homo sapiens) (UniProt P14618). Put plainly: qHTS Assay for Activators of Human Muscle Pyruvate Kinase (AID 954; active = well fitted curve in the direction sought with a large enough effect, not every such curve was filed as active). The settings on record: purified human muscle pyruvate kinase, luciferase-coupled luminescence, 1 h; series mostly up to 57.5 µM. The essentials:
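Reaction: 0.1 nM purified PKM2 with 0.5 mM phosphoenolpyruvate and 0.1 mM ADP, room temperature, 1 h. Readout: luciferase-based ATP luminescence after stop reagent. Activators judged against a 0.3 nM enzyme column.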
As for `NC(=O)c1ccc(OC[C@H](O)CN2CC=C(c3ccc(F)cc3)CC2)cc1`, the compound was classed as inactive.

For `C[C@@H]1O[C@@H](O[C@H]2C[C@@H](O)[C@]3(CO)[C@@H]4[C@@H](O)C[C@]5(C)[C@H]([C@@H]6COC(=O)C6)CC[C@@]5(O)[C@H]4CC[C@@]3(O)C2)[C@H](O)[C@H](O)[C@@H]1O`, the outcome was inactive.

Consider `COC[C@H]1OC(=O)c2coc3c2[C@@]1(C)C1=C(C3=O)[C@H]2CCC(=O)[C@@]2(C)C[C@H]1OC(C)=O`, for which the call was inactive.

For another assay, the target named is alpha-glucosidase (Oryza sativa, rice) (UniProt Q653V4). Put plainly: Counterscreen for Glucocerebrosidase Inhibitors: qHTS Assay for Rice alpha-Glucosidase at pH 5.0 (AID 997). The settings on record: rice alpha-glucosidase enzyme activity; series mostly up to 76.9 µM. The essentials:
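Rice alpha-glucosidase (4 nM final) with 400 uM 4-methylumbelliferyl-alpha-D-glucopyranoside in citrate buffer pH 5.0, 20 min at room temperature, stopped at pH 10; fluorescence 365/440 nm, compounds 0.7 nM–77 uM, AC50 from Hill fits.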
As to `NC(=O)c1ccc(OC[C@H](O)CN2CC=C(c3ccc(F)cc3)CC2)cc1`, the compound was called inactive.

On to `C[C@@H]1O[C@@H](O[C@H]2C[C@@H](O)[C@]3(CO)[C@@H]4[C@@H](O)C[C@]5(C)[C@H]([C@@H]6COC(=O)C6)CC[C@@]5(O)[C@H]4CC[C@@]3(O)C2)[C@H](O)[C@H](O)[C@@H]1O`, for which the call was inactive.

Consider `COC[C@H]1OC(=O)c2coc3c2[C@@]1(C)C1=C(C3=O)[C@H]2CCC(=O)[C@@]2(C)C[C@H]1OC(C)=O`, for which the compound was called inactive.

A further assay has as its target Alpha-galactosidase (Coffea arabica) (UniProt Q42656). Put plainly: Counterscreen for Glucocerebrosidase Inhibitors: qHTS Assay for Coffee Bean alpha-Galactosidase at pH 5.9 (AID 998). The settings on record: coffee bean alpha-galactosidase enzyme assay; series mostly up to 76.9 µM. The essentials:
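Compounds were titrated from 0.7 nM to 77 uM against green coffee bean alpha-galactosidase (2 nM) using 80 uM fluorogenic 4-methylumbelliferyl substrate. After 20 min at room temperature, reactions were stopped at pH 10 and read by fluorescence.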
`NC(=O)c1ccc(OC[C@H](O)CN2CC=C(c3ccc(F)cc3)CC2)cc1`: the compound was called inactive.

In the case of `C[C@@H]1O[C@@H](O[C@H]2C[C@@H](O)[C@]3(CO)[C@@H]4[C@@H](O)C[C@]5(C)[C@H]([C@@H]6COC(=O)C6)CC[C@@]5(O)[C@H]4CC[C@@]3(O)C2)[C@H](O)[C@H](O)[C@@H]1O`, the compound was called inactive.

Consider `COC[C@H]1OC(=O)c2coc3c2[C@@]1(C)C1=C(C3=O)[C@H]2CCC(=O)[C@@]2(C)C[C@H]1OC(C)=O`, for which the outcome was inactive.

In the next assay the target is Ubiquitin carboxyl-terminal hydrolase 1 (Homo sapiens) (UniProt O94782). Put plainly: Inhibitors of USP1/UAF1: Pilot qHTS (AID 504865).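 Note: rhodamine fluorescence freed from ubiquitin-rhodamine substrate followed over time; top concentration of the series differs between compounds; nearly all actives have a fitted effect of over 35% in size.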 Conditions: purified USP1/UAF1, Ub-rhodamine cleavage fluorescence; series mostly up to 114 µM. In short, it runs like this: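 Enzyme-free wells gave the negative control, while test wells held 1nM USP1/UAF1 preincubated with compound for 15 min at room temperature. Ub-Rho at 150nM final started the reaction, and fluorescence at 480/540 nm was recorded kinetically.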
Chain of Ubiquitin carboxyl-terminal hydrolase 1 (Homo sapiens) (O94782 whole entry, looked up): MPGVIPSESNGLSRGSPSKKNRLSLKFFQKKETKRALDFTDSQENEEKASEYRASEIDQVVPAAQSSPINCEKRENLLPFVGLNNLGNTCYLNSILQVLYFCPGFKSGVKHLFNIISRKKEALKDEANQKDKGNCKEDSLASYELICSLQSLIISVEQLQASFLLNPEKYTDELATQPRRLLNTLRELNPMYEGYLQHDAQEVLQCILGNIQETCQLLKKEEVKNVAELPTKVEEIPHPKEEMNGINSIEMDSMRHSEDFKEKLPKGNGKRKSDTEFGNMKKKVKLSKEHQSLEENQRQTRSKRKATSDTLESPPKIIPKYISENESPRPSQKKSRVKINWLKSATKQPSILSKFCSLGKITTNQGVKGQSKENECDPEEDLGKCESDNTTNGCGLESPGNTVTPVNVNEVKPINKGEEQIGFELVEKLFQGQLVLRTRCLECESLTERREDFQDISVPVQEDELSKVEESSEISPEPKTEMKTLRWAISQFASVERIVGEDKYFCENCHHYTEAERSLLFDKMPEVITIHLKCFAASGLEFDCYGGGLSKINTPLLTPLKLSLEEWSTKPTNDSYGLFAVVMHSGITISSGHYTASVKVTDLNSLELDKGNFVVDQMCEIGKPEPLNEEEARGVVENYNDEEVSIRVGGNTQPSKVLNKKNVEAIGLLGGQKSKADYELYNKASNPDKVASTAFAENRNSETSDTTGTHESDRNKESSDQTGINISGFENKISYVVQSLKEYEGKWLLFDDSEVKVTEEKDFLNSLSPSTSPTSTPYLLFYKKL
Turning to `Oc1cc2c(cc1O)[C@H]1c3ccccc3CN[C@H]1CC2`, the Potency entry is “inactive”.

Regarding `c1cc2cc(c1)C[n+]1ccc(c3ccccc31)NCc1ccc(cc1)CNc1cc[n+](c3ccccc13)C2`, the Potency entry was “inactive”.

Turning to `COC[C@H]1OC(=O)c2coc3c2[C@@]1(C)C1=C(C3=O)[C@H]2CCC(=O)[C@@]2(C)C[C@H]1OC(C)=O`, the Potency result is “inactive”.

The target of a further assay is DNA dC->dU-editing enzyme APOBEC-3G (Homo sapiens) (UniProt Q9HC16). Put plainly: qHTS for inhibitors of Vif-A3G interactions: Validation (AID 588379). The settings on record: Vif-A3G protein interaction assay; series mostly up to 46.1 µM. The essentials:
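HeLa cells stably expressing Vif and A3G-eYFP, 700 cells/well, incubated overnight at 37 deg C, then exposed to compound overnight at 37 deg C. Inhibition of Vif-mediated degradation read as increased yellow fluorescence (Ex 488/Em 500-530) by laser-scanning cytometry.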
As for `Oc1cc2c(cc1O)[C@H]1c3ccccc3CN[C@H]1CC2`, the compound was classed as inactive.

As to `c1cc2cc(c1)C[n+]1ccc(c3ccccc31)NCc1ccc(cc1)CNc1cc[n+](c3ccccc13)C2`, the compound was classed as inactive.

As to `COC[C@H]1OC(=O)c2coc3c2[C@@]1(C)C1=C(C3=O)[C@H]2CCC(=O)[C@@]2(C)C[C@H]1OC(C)=O`, the result was inactive.
